Several values for one entry are separate records, joined by “and”; a condition that tells them apart may be missing. Equal values may be shown once. Some of the results follow. Activity calls are given as the source filed them. Unless noted, no stated cut-off is given here; in the data, active means inhibition above about 25%; inactive means the rest.
What was measured:
[1] = target: Nuclear receptor coactivator 3 (Homo sapiens) (UniProt Q9Y6Q9); experiment: NCOA3 GAL4-fusion reporter inhibition – cell-based, luminescence, quadruplicate, confirmation (AID 588792;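 active means mean inhibition over 43.08%, the solvent-only control mean plus 3 SD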;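 further: 0% = DMSO treated cells and 100% = gossypol at 36 µM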); settings: HEK293 GAL4-SRC3 luciferase reporter, at 3.6 µM, stronger effect = higher value
Chain of Nuclear receptor coactivator 3 (Homo sapiens) (Q9Y6Q9 whole entry, looked up, the tested form may be a part): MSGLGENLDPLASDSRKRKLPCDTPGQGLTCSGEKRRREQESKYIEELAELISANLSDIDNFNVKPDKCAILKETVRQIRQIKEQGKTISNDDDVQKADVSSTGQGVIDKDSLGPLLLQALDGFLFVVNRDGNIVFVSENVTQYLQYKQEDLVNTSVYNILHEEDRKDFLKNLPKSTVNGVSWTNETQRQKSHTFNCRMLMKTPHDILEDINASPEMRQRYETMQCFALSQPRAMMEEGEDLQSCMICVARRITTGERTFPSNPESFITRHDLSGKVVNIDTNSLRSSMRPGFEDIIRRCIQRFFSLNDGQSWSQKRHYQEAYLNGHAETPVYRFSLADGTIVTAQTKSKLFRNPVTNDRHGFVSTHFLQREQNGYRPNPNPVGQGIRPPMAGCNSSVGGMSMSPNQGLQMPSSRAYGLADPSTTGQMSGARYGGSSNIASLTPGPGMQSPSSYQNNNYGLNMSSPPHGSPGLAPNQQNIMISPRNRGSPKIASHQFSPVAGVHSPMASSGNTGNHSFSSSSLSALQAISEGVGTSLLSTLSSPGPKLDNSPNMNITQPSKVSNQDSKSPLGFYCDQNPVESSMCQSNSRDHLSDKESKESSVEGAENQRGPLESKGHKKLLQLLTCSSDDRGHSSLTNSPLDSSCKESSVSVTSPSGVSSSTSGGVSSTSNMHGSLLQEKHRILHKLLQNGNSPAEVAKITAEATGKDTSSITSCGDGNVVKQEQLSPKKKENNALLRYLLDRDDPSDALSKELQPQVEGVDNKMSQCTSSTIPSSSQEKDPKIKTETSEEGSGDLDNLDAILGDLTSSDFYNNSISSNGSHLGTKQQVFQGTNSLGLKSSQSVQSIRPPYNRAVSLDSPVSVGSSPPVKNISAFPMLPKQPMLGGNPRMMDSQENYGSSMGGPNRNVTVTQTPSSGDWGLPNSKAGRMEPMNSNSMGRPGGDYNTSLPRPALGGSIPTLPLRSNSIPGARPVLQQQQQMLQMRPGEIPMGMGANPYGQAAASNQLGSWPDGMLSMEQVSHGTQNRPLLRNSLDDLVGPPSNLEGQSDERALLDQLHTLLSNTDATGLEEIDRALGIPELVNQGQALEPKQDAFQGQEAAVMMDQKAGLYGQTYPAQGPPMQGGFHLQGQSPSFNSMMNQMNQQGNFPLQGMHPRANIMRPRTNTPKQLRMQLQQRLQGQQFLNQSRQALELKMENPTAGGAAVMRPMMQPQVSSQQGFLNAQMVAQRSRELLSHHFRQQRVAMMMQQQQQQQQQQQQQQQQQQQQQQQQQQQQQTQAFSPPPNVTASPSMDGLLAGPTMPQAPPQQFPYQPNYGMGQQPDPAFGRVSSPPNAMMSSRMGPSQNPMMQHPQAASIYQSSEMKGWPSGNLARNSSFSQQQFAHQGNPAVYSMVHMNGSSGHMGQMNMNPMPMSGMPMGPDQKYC

[2] = test system: transactivating tegument protein VP16 (Human herpesvirus 1), Gal4-VP16 luciferase reporter; experiment: repression of VP16-driven luciferase reporter – cell-based, luminescence, high throughput, counter-screen for SRC3 inhibitor project (AID 588794; in the data active means inhibition above about 30%); settings: mammalian cells, at 3.6 µM, stronger effect = higher value
[3] = target: Nuclear receptor coactivator 1 (Homo sapiens) (UniProt Q15788); experiment: NCOA1 GAL4-fusion reporter inhibition – cell-based, luminescence, quadruplicate, confirmation (AID 588820;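 active means mean inhibition above 46.68%, the untreated control wells mean plus 3 SD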;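 further: 0% = DMSO wells and 100% = gossypol 36 µM treated wells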); settings: HEK293 GAL4-SRC1 luciferase reporter, at 3.6 µM, stronger effect = higher value
Chain of Nuclear receptor coactivator 1 (Homo sapiens) (Q15788 whole entry, looked up, the tested form may be a part): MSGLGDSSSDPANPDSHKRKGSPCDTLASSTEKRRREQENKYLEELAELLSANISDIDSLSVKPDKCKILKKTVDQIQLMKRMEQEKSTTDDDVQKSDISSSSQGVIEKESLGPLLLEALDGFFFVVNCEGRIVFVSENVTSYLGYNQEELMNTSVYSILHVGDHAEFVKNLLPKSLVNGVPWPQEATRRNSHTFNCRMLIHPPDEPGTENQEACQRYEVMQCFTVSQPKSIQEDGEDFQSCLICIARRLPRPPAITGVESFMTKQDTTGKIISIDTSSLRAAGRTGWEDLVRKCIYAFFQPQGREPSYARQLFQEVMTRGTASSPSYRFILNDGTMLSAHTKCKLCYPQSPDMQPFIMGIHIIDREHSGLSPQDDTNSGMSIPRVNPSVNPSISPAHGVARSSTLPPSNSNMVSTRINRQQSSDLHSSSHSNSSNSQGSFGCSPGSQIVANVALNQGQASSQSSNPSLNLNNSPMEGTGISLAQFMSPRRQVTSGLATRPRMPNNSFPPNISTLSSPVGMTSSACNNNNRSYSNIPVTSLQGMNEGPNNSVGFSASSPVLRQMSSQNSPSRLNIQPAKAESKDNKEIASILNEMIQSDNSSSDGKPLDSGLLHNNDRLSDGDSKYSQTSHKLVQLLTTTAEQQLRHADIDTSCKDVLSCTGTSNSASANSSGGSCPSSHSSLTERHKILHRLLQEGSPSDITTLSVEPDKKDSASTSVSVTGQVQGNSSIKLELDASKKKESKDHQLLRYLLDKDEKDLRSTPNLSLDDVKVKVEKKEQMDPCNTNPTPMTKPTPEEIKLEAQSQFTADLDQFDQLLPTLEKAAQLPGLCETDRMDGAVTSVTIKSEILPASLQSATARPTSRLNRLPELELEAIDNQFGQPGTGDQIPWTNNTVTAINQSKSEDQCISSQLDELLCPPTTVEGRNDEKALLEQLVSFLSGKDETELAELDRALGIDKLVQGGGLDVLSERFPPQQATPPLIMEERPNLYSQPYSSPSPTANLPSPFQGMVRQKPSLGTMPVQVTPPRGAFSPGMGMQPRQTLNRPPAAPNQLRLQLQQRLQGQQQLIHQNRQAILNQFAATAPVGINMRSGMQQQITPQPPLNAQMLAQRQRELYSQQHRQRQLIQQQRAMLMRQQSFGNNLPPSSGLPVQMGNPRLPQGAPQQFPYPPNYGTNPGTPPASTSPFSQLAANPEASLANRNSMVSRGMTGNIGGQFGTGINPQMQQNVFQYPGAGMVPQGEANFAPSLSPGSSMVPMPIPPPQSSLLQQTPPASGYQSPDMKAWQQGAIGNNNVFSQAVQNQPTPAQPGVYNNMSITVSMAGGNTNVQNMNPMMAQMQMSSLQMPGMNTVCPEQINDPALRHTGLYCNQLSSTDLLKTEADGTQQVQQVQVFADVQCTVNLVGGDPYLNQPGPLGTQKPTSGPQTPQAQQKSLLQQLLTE

[4] = repression of VP16-driven luciferase reporter – cell-based, luminescence, high throughput, counter-screen for SRC1 inhibitor project (AID 588824); settings: cell-based VP16 transactivation luciferase luminescence; at 3.6 µM; stronger effect = higher value
[5] = StAR promoter reporter inhibitors, counter-screen for LRH-1 inverse agonist project, cell-based, luminescence, high throughput (AID 651611; in the data active means inhibition above about 28%); settings: StAR promoter luciferase reporter counterscreen, at 3.6 µM, stronger effect = higher value
[6] = target: Nuclear receptor subfamily 5 group A member 2 (Homo sapiens) (UniProt O00482); experiment: NR5A2 activity suppression in reporter cells – cell-based, luminescence, confirmation (AID 651613; in the data active means inhibition above about 42%;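 further: HEK293T cells co-transfected with LRH-1 and StAR promoter luciferase reporter; 0% = vehicle wells and 100% = parental cells lacking receptor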); settings: cell-based LRH-1 luciferase reporter, inverse agonism; at 3.6 µM; stronger effect = higher value
Chain of Nuclear receptor subfamily 5 group A member 2 (Homo sapiens) (O00482 whole entry, looked up): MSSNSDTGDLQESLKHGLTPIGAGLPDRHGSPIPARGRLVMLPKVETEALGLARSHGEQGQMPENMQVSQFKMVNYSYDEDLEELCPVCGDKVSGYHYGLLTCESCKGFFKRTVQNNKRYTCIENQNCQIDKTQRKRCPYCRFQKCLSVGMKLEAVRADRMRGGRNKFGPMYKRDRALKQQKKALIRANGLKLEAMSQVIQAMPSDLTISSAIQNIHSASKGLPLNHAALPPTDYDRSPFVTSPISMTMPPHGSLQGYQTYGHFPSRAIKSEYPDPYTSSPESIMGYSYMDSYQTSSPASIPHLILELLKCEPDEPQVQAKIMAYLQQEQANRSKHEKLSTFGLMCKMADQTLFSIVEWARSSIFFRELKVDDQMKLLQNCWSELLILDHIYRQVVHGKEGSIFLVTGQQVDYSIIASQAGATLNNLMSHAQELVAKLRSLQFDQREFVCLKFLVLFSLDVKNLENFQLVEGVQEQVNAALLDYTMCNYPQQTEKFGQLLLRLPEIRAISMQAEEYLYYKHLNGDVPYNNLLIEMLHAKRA

[7] = target: Steroidogenic factor 1 (Homo sapiens) (UniProt Q13285); experiment: inverse agonism at SF1 nuclear receptor – cell-based, luminescence, high throughput, counter-screen for LRH-1 inverse agonist project (AID 651614; in the data active means inhibition above about 44%;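 further: cells cotransfected with StAR promoter reporter and SF1 expression vector; 0% = vehicle on cells with receptor and 100% = vehicle on cells lacking receptor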); settings: cell-based SF1 luciferase reporter, at 3.6 µM, stronger effect = higher value
[8] = compounds suppressing VP16-driven luciferase signal – cell-based, luminescence, high throughput, counter-screen for LRH-1 inverse agonist project (AID 651615; in the data active means inhibition above about 33%); settings: Gal4-VP16 luciferase reporter cells, at 3.6 µM, stronger effect = higher value
[9] = test system: transactivating tegument protein VP16 (Human herpesvirus 1); experiment: compounds suppressing VP16-driven luciferase signal – cell-based, luminescence, single concentration, counter-screen for SRC2 inhibitor project (AID 652007; in the data active means inhibition above about 36%); settings: cell-based VP16 transactivation luciferase reporter, at 8.9 µM, stronger effect = higher value
[10] = target: Nuclear receptor coactivator 2 (Homo sapiens) (UniProt Q15596); experiment: inhibition of GAL4-SRC2 driven luciferase expression – cell-based, luminescence, HEK293, triplicate, confirmation (AID 652008;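 active means mean inhibition above 46.5%, the solvent-only control mean plus 3 SD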;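 further: 0% = DMSO-treated cells and 100% = Gossypol at 36 µM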); settings: HEK293 GAL4-SRC2 luciferase reporter, at 8.9 µM, stronger effect = higher value
Chain of Nuclear receptor coactivator 2 (Homo sapiens) (Q15596 whole entry, looked up, the tested form may be a part): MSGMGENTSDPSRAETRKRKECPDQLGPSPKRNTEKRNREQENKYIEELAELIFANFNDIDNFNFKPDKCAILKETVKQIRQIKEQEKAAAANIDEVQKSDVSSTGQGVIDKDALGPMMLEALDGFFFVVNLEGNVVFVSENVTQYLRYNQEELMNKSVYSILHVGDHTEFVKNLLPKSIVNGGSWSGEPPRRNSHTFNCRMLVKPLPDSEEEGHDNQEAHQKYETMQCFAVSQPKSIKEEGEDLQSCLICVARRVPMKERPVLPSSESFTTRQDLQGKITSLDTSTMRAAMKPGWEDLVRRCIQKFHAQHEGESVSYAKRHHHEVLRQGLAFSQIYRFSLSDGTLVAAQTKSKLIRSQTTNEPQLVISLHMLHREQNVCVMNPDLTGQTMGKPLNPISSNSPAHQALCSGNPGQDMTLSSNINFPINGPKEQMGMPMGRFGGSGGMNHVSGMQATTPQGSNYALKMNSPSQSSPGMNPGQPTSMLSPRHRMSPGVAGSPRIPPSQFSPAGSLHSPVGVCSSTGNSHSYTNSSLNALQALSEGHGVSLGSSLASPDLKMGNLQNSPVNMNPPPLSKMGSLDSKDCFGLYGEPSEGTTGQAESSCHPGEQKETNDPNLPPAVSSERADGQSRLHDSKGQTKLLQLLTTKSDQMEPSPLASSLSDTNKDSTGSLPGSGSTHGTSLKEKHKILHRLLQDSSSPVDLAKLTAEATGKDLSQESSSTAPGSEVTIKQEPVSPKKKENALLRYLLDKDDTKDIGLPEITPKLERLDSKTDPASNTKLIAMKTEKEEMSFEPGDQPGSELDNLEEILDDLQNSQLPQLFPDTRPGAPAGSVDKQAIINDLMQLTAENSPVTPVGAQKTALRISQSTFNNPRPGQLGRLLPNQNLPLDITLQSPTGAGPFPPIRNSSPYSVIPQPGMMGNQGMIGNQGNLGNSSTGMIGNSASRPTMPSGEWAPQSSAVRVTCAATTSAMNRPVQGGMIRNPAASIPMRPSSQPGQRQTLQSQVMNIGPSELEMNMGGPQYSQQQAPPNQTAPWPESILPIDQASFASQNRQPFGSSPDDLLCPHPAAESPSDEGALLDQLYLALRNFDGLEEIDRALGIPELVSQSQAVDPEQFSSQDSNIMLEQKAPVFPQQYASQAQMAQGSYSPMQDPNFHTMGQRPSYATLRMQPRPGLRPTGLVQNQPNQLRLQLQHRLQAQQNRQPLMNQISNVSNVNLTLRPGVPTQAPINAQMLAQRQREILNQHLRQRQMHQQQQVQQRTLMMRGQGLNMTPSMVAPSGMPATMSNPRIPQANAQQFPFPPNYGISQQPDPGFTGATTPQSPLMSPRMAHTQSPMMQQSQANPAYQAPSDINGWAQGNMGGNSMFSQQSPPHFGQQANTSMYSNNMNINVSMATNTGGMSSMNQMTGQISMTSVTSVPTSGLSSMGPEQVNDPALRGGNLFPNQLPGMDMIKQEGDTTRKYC

[11] = VP16-driven transactivation reporter suppression – cell-based, luminescence, HEK293, counter-screen for COUP-TFII antagonist project (AID 687007; in the data active means inhibition above about 13%); settings: HEK293 Gal4-VP16 luciferase reporter, at 8.5 µM, stronger effect = higher value
[12] = target: COUP transcription factor 2 (Homo sapiens) (UniProt P24468); experiment: retest of COUP-TFII reporter suppressors – cell-based, luciferase reporter, HEK293, triplicate, confirmation (AID 687008;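 active means mean inhibition over three repeats above a set limit taken from the earlier primary screen, cut at about 38% in these data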;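 further: 100% = cells given the luciferase reporter alone without the COUP-TF2 vector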); settings: HEK293 NGFI-A luciferase reporter, luminescence; at 8.5 µM; stronger effect = higher value

Measured: inhibition

CC(=O)OC1CC2(O)C3CCC4CC(O)CCC4(C)C3CCC2(C)C1C1=CC(=O)OC1 (stereo not drawn)
inactive: [10] 45.1%
active: [1] 95.9% | [2] 84.3% | [3] 71.4% | [4] 83.3% | [5] 96.5% | [6] 111% | [7] 98.7% | [8] 91.9% | [9] 65.2%

CC1CCOC(=O)C=CC=CC(=O)OC2CC3OC4C5OC5(C)C(O)CC4(COC(=O)C1O)C2(C)C31CO1 (stereo not drawn)
active: [1] 98.8% | [2] 97.3% | [3] 97.2% | [4] 97.1% | [9] 80.4% | [10] 75.2%

NC(=S)c1cn(C2OC(CO)C(O)C2O)c2ncnc(N)c12 (stereo not drawn)
active: [1] 97.4% | [2] 95.9% | [3] 89.7% | [4] 96.2% | [5] 93.2% | [6] 109% | [7] 98% | [8] 97.9% | [9] 69.4% | [10] 71.6%

C[C@]12CCC3C(CCC4=CC(O)CC[C@@]43/C=N/O)C1(O)CCC2C1=CC(=O)OC1 (stereo partly drawn)
inactive: [10] 11.4%
active: [1] 95.1% | [2] 79.7% | [3] 49.1% | [4] 77.8% | [5] 94.8% | [6] 108% | [7] 97% | [8] 82.5% | [9] 63.6%

CC1OC(OC2CC(O)C3(CO)C4C(O)CC5(C)C(C6=CC(=O)OC6)CCC5(O)C4CCC3(O)C2)C(O)C(O)C1O (stereo not drawn)
active: [1] 97.2% | [2] 89.1% | [3] 80.3% | [4] 87.2% | [6] 109% | [7] 96% | [8] 93.5% | [9] 70.9% | [10] 54%

COc1ccc(CC2C(=O)NC(C)C(=O)N(C)C3C(=O)N(C)C(Cc4ccc(O)c(c4)Oc4ccc(cc4)C3O)C(=O)NC(C)C(=O)NC(C)C(=O)N2C)cc1 (stereo not drawn)
active: [1] 98.6% | [2] 96.7% | [3] 94.8% | [4] 95.5% | [6] 111% | [7] 98.8% | [9] 80.4% | [10] 77.1%

C=Cc1cc(OC)c2c(c1)c(=O)oc1c2cc(OC)c2c(O)ccc(C3OC(C)C(O)C(C)(O)C3O)c21 (stereo not drawn)
active: [1] 46.1% | [2] 88.3% | [4] 88% | [9] 42.7%
inactive: [3] -23.3% | [10] -166%

CCN1CCN(c2ncnc3ccc(Br)cc23)CC1
inactive: [9] 2.45% | [10] 36.7%
active: [1] 56.6% | [2] 54.3% | [3] 72.2% | [4] 44.9%

CCC1CN2CCc3cc(OC)c(OC)cc3C2CC1CC1NCCc2c1[nH]c1ccc(O)cc21 (stereo not drawn)
active: [1] 98% | [2] 96.7% | [3] 95.4% | [4] 95.9% | [5] 95.7% | [6] 110% | [7] 98.3% | [8] 98.7% | [9] 78.1% | [10] 73.4%

C[C@]12CC[C@H](O)C[C@H]1CC[C@@H]1[C@@H]2CC[C@]2(C)[C@@H](C3=CC(=O)OC3)CC[C@]12O
inactive: [10] 30.2%
active: [1] 95.3% | [2] 82.7% | [3] 58.7% | [4] 80.1% | [5] 95.7% | [6] 110% | [7] 97.4% | [8] 87% | [9] 56%

O=C(Nc1ccc(OC(=O)N2CCCCC2)cc1)N1CCOCC1
active: [5] 29.4% | [10] 68.5%
inactive: [1] 24.1% | [2] 1.46% | [3] 9.87% | [4] -2.66% | [6] 19.7% | [7] 37.9% | [8] 14.3% | [9] 35%

C[C@]12CC[C@H](O)C[C@H]1CC[C@@H]1C2CC[C@]2(C)[C@@H](C3=CC(=O)OC3)[C@@H](O)C[C@]12O (stereo partly drawn)
active: [1] 75.3% | [5] 87.1% | [6] 90.4% | [7] 69.9% | [8] 40.9%
inactive: [2] 21.1% | [3] -39% | [4] 12.7% | [11] -16.6% | [12] 30.9%

COc1ccc(-n2nnnc2C(c2cc3ccccc3o2)N2CCC(n3c(=O)[nH]c4ccccc43)CC2)cc1 (stereo not drawn)
active: [5] 39.6% | [7] 45.7% | [8] 35.3% | [9] 49.7%
inactive: [1] -5.69% | [2] 5.58% | [3] 0.21% | [4] 6.66% | [6] 36.4% | [10] 22.9%

O=C1CN=C(c2ccc[nH]2)c2cc(Cl)ccc2N1
active: [1] 76% | [2] 57.9% | [3] 53.3% | [4] 57.5%
inactive: [9] 30.2% | [10] 44%

CC(=O)OC1(C)CC(C)C(=O)C(C(O)CC2CC(=O)NC(=O)C2)C1 (stereo not drawn)
active: [1] 98% | [2] 96.7% | [3] 93.5% | [4] 95.6% | [5] 94.8% | [6] 110% | [7] 97.5% | [8] 95.8% | [9] 80.1% | [10] 71.5%

Nc1ncnc2c1ccn2[C@@H]1O[C@H](CO)[C@@H](O)[C@H]1O
active: [1] 93.6% | [2] 89.5% | [3] 53.4% | [4] 86.8% | [5] 90.9% | [6] 107% | [7] 94.2% | [8] 93.6% | [9] 55.5% | [10] 58.3%

CCC(C)C1NC(=O)C(NC(=O)C(CC(C)C)N(C)C(=O)C2CCCN2C(=O)C(C)O)C(C)OC(=O)C(Cc2ccc(OC)cc2)N(C)C(=O)C2CCCN2C(=O)C(CC(C)C)NC(=O)[C@H](C)C(=O)[C@H](C(C)C)OC(=O)CC1O (stereo partly drawn)
active: [1] 99.5% | [2] 98.2% | [3] 98.5% | [4] 98.1% | [5] 96.4% | [6] 111% | [7] 98.4% | [8] 99% | [9] 82.2% | [10] 79.6%

O=[N+]([O-])c1ccc(N(CCO)CCO)c2c1no[n+]2[O-]
active: [1] 52.6% | [5] 70.7% | [6] 76.2% | [7] 74.4% | [10] 56.3%
inactive: [2] 27.8% | [3] 29.1% | [4] 14.5% | [8] 28.9% | [9] 29.9%

Cc1cccc(C)c1-n1nnnc1C(c1cccs1)N1CCC2(CC1)C(=O)NCN2c1ccccc1 (stereo not drawn)
inactive: [3] 22.3% | [4] 4.87%

CCCCn1nnnc1C(CCc1ccccc1)N1CCC(n2c(=O)[nH]c3ccccc32)CC1 (stereo not drawn)
inactive: [3] -23.9% | [4] 7.75%

O=c1[nH]c2ccccc2n1C1CCN(C(c2cccs2)c2nnnn2-c2ccc3c(c2)OCCO3)CC1 (stereo not drawn)
inactive: [3] -26.2%
active: [4] 25.5%

COC(=O)c1ccc(NC(=O)CSc2nc3ccc(N4C(=O)C5C6C=CC(C6)C5C4=O)cc3s2)cc1 (stereo not drawn)
inactive: [1] -22.8% | [2] -0.23% | [9] 24.8% | [10] -3.51%

COc1ccc(-n2nnnc2C(c2cccc3ccccc23)N2CCC3(CC2)C(=O)NCN3c2ccccc2)cc1 (stereo not drawn)
inactive: [3] -1.91% | [4] 5.57%

COc1ccc(-n2nnnc2C(c2ccccc2)N2CCC(n3c(=O)[nH]c4ccccc43)CC2)cc1 (stereo not drawn)
inactive: [3] -22.4% | [4] 5.11%

CCC(c1nnnn1-c1ccc2c(c1)OCCO2)N1CCC(n2c(=O)[nH]c3ccccc32)CC1 (stereo not drawn)
inactive: [3] -22% | [4] 9.85%

CCC(c1nnnn1Cc1ccccc1)N1CCC(n2c(=O)[nH]c3ccccc32)CC1 (stereo not drawn)
inactive: [3] -50.1% | [4] 0.59%

COC(=O)C1=C(c2ccc(-c3ccccc3)c(F)c2)C[C@@H]2CC[C@H]1N2C(=O)N1CCCCC1
active: [2] 39%
inactive: [1] 18.3% | [9] 19.5% | [10] 35.4%

COc1cc2nc(CN3CC=C(c4ccccc4)CC3)[nH]c(=O)c2cc1OC
inactive: [1] 37.9% | [9] -4.49% | [10] 24.4%
active: [2] 39.7% | [5] 72.7% | [6] 97.1% | [7] 77.1% | [8] 73.8%

CN1C2CCC1/C(=C/c1ccccn1)C(=O)/C2=C\c1ccccn1
inactive: [1] -0.02%
active: [2] 80.8% | [9] 75% | [10] 70.9%

COc1ccc(-n2nnnc2C(c2cccs2)N2CCC(n3c(=O)[nH]c4ccccc43)CC2)cc1 (stereo not drawn)
inactive: [3] -25.6% | [4] -13.5%

CC(=CCOc1ccc2ccc(=O)oc2c1)C1=CC(=O)C(C)(C)O1
inactive: [3] 17.3%
active: [4] 35.2%

CC(=NNC(=S)N1CC2CCC(CC2)C1)c1nccs1
active: [3] 62.2% | [4] 74.4%

CC1CCC/C=C/C2CC(O)CC2C(O)/C=C/C(=O)O1 (stereo not drawn)
active: [1] 64.7% | [2] 75% | [5] 78.9% | [6] 86.7% | [7] 80.8% | [8] 74.8%

COC(=O)C[C@]1(C(=O)OC)CN(C#N)N(c2ccc(Cl)cc2)C12c1ccccc1-c1ccccc12
inactive: [1] 17.7%
active: [2] 63.2% | [5] 34.7% | [6] 61.1% | [7] 58.2% | [8] 69.2%

COC(=O)C1=C(c2ccc(-c3ccccc3)c(F)c2)C[C@@H]2CC[C@H]1N2C(=O)N1CCOCC1
inactive: [3] 2.48% | [4] 25.3%

COC(=O)C1=C(c2ccc(-c3ccccc3)c(F)c2)C[C@@H]2CC[C@H]1N2C(=O)NC1CC1
active: [4] 25.6%
inactive: [3] 15.1%

C[C@H]1CCC/C=C/[C@@H]2C[C@H](O)C[C@H]2[C@H](O)/C=C/C(=O)O1
active: [1] 70% and 66.5% | [2] 76.2% and 77.2% | [5] 77.6% and 82% | [6] 82.1% and 88.7% | [7] 75% and 80.4% | [8] 78.7% and 78.3%

Reference: PubChem BioAssay
